Screening data (PubChem)
D1 agonist – Allosteric Agonists of the Human D1 Dopamine Receptor: qHTS. AID 504660, 2011. 1% of 360,000 active. activation, % at 2 µM. D(1A) dopamine receptor (Homo sapiens), P21728. HEK293 T-REx D1 cells, calcium flux, agonist mode; further: 0% is about no effect
Target sequence (P21728 whole entry, looked up): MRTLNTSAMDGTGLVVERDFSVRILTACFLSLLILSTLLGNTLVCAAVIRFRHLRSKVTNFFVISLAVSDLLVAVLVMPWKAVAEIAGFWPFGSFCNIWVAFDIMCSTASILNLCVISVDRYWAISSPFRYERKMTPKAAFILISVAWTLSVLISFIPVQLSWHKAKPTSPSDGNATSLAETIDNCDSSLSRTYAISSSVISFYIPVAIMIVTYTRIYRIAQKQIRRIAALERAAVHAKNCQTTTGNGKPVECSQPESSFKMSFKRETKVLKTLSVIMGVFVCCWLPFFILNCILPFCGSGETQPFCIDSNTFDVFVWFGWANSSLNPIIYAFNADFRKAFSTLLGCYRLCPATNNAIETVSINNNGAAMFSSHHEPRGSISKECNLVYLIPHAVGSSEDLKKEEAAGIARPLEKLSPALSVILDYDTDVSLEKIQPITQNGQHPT
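Tetracycline-induced HEK293 TREx D1 cells, force-coupled to calcium signalling, were dye-loaded with a no-wash calcium kit. Compound was pin-added after a 10 s baseline. Fluorescence was read kinetically at 1 cycle/s for 180 s, with calcium rises flagged as agonism.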
TRHR ag – qHTS for Small Molecule Agonists and Allosteric Enhancers of Human TRH Receptor: Primary Screen for Agonists | Thyrotropin-releasing hormone receptor (Homo sapiens), P34981 | TRHR cells, calcium flux fluo-8, FDSS agonist mode | activation, % at 2 µM | 0.18% of 360,000 active; further: 0% is about no effect
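TRHR-expressing cells, plated overnight in medium with 10% serum, were loaded with fluo-8 calcium dye at room temperature. After a 10 s baseline, library compound was pin-added and calcium release was recorded kinetically (ex 480/em 530) as agonist response.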
GRP78 ERSR act – qHTS for Inducers of the Endoplasmic Reticulum Stress Response (ERSR) in Human Glioma: qHTS. U87-MG GRP78 promoter luciferase reporter, 16 h. Potency, µM, without a hit: at the highest dose activation, hits mostly activators. 0.02% of 420,000 active. AID 602332, 2012; active means well fitted activation curve with a large enough effect; further: potency means the concentration at half of the fitted maximal effect; series mostly up to about 76 µM; % of control where 0% means no effect; nearly all actives have a fitted effect of over 35% in size
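Stably transfected U87-MG glioma cells carrying a GRP78-based luciferase sensor; 16 h compound incubation. Luminescence end-point read 10 min after Bright-Glo addition at room temperature.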
D1 PAM – Potentiators of Human D1 Dopamine Receptor: qHTS | D(1A) dopamine receptor (Homo sapiens), P21728 | HEK293 TREx D1 cells, calcium flux, dopamine EC20 potentiation | potentiation, % at 10 µM | 0.036% of 360,000 active | AID 504651, 2011; in the data active means potentiation above about 30%; further: 0% is about no effect
TRHR PAM – qHTS for Small Molecule Agonists and Allosteric Enhancers of Human TRH Receptor: Primary Screen for Enhancers; TRHR cells, fluo-8 calcium fluorescence, EC20 TRH enhancement; enhancement, % at 2 µM; 0.66% of 360,000 active; in the data active means enhancement above about 30%; further: 0% is about no effect
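Enhancer read-out: after compound pinning and an initial kinetic agonist-mode read, an EC20 of TRH (10 nM final) was injected and fluo-8 calcium signal (Ex 480/Em 530) followed at 1 s/cycle for 100 cycles in TRHR-expressing cells.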
D1 antag – Antagonist of Human D 1 Dopamine Receptor: qHTS; HEK293 TREx D1 cells, calcium flux, dopamine EC80; active compounds read low; activity change, negative = inhibition, % at 10 µM; D(1A) dopamine receptor (Homo sapiens), P21728; 3.2% of 360,000 active; in the data active means activity change below about -30%; further: on the % scale 0 is the no-effect control and ±100 the full control effect
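HEK293 T-REx cells expressing inducible, force-coupled D1 receptor; no-wash Ca dye, 30–90 min RT. Cmpd → 180 s read at 1 Hz → EC80 DA → 180 s read.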
* = called active by the depositor; ? = inconclusive; . = not tested or not shown; ! = not confirmed by another sample. Shown are actives, neighbours in structure and some others; about 4% of the full set was active somewhere. Unless noted, no stated cut-off is given here; in the data, active means activation above about 30%; inactive means the rest.

SMILES	D1 agonist	TRHR ag	GRP78 ERSR act	D1 PAM	TRHR PAM	D1 antag
Cc1cc(-c2nnc(-c3cc4ccccc4oc3=O)o2)c(C)n1-c1ccccc1	2.7	0.1	6.4%	-0.7	-5.2	-42.6*
Cc1ccc(Nc2nc(N3CCOCC3)c3ccccc3n2)cc1	1.2	-0.4	?	-12.7	3.7	-59.7*
Cn1c(/C=C/c2ccccc2[N+](=O)[O-])nc2ccccc2c1=O	1.5	-1.5	0.8%	7.7	-3.3	6.8
COc1cc(OC)c(OC)cc1/C=C/c1nc2cc3ccccc3cc2c(=O)n1-c1ccc(F)cc1F	42.0*	9.5	-3.4%	2.0	-2.2	10.0
Cc1csc(CNc2ncnc3ccc(-c4cccnc4)cc23)c1	3.1	-0.1	-3.0%	-7.7	-1.6	-12.8
COCCNC(=O)C(c1ccc(F)cc1)N(Cc1ccco1)C(=O)CCC(=O)Nc1nccs1 (configuration not stated)	2.5	0.3	-7.5%	3.5	0.5	6.3
Cc1ccc(P(=O)(CSC(=N)N)c2ccc(C)cc2)cc1	0.5	-0.7	-4.4%	-3.5	19.7	-15.7
COc1ccc(NC(=O)C(=O)NCC(c2cccnc2)N2CCc3ccccc3C2)cc1 (configuration not stated)	29.7	0.9	9.6%	-3.5	-1.8	-40.4*
CCCOc1ccc(/C=N/Nc2cc(N3CCOCC3)ncn2)c(O)c1	0.8	0.3	-3.8%	-3.0	-4.3	0.6
O=S(=O)(c1ccc(SCCOc2ccccc2Cl)nc1)N1CCCC1	38.1*	1.6	-3.7%	.	-1.6	10.3
CCCn1c(/C=C/c2ccccc2)nc2ccccc21	0.7	-1.3	0.5%	-6.7	-1.3	-35.0*!
CSc1ccccc1NC(=O)Nc1cccc(Cl)c1	16.2	-0.4	8.3%	-20.9	8.4	-40.1*
Cc1cc(C)n(-c2ccc(C(=O)Nc3cccnc3Cl)cc2)n1	5.0	0.2	-1.8%	-12.5	2.5	-41.4*
CC(=O)Nc1ccc(S(=O)(=O)NCCNS(=O)(=O)c2ccc(NC(C)=O)cc2)cc1	0.4	0.7	-3.6%	-4.0	0.2	4.1
NC(=O)CC(NC(=O)c1ccccc1)c1ccc(NCC2CC2)c([N+](=O)[O-])c1 (configuration not stated)	0.9	-0.2	-3.0%	-5.8	7.5	-44.5*
CC(C)(C)c1cc(CCC(=O)NNC(=S)NC(=O)c2ccccc2)cc(C(C)(C)C)c1O	132.5*	15.8	14.6%	18.1	1.4	-66.3*
O=C(N/N=C\c1ccc(Cl)s1)c1ccc(Cn2cccn2)o1	-1.8	0.2	-3.0%	1.1	7.5	-6.5
CC(C)(CNC(=O)Cc1ccc(Br)cc1)N1CCOCC1	0.9	0.1	-4.8%	-8.1	-0.7	-37.3*
CN1CCN(c2ccc(S(=O)(=O)N3CCCCC3)cc2NC(=O)Cc2ccc(Cl)cc2)CC1	91.3*	11.7	-6.3%	5.3	-12.9	-14.2
CC1CC(C)CN(c2ccc(-n3cnnn3)cc2[N+](=O)[O-])C1 (configuration not stated)	0.6	-0.9	-1.8%	-4.9	-8.1	10.0
COc1ccccc1NC(=S)NNC(=O)c1ccccc1Br	0.7	-0.5	4.5%	-8.9	10.9	-79.8*
COc1ccc(-c2cc(C(F)(F)F)c(C#N)c(SCC(=O)Nc3ccccc3C#N)n2)cc1	59.9*	13.8	-5.6%	0.8	-7.4	4.4
